Reference: PubChem BioAssay (NCATS)
Inconclusive results are not listed. Calls of active or inactive are those of the source. The call rests on the fitted dose curve; in most records, active means well fitted inhibition curve with a large enough effect; inconclusive means small, poorly fitted or top-dose-only effect; inactive means flat fitted curve, though single readings scatter. Where a SMILES comes first, the peptide text is derived from it. The star is where a group is joined. Boc = CC(C)(C)OC(=O)*

Test system: Zika virus NS2B-NS3 protease
Assay: Primary screen GU AMC qHTS for Zika virus inhibitors (AID 1347154); further: nearly all actives have a fitted effect of over 70% in size;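 on activity change, negative = inhibition: 0% = no-inhibitor control and -100% = no-enzyme control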
Details: Zika NS2B-NS3 unlinked protease, AMC fluorogenic substrate; series mostly up to 54.1 µM; activity change, negative = inhibition: at the top concentration
How it was run: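 Unlinked Zika NS2B hydrophilic domain/NS3 protease domain noncovalent complex (25 nM final) in 10 mM Tris-HCl pH 8.0, 0.01% Tween 20, with AMC peptide substrate. Fluorescence (ex 340, em 450 nm) change over 15 min, room temperature; percent inhibition fitted to 4-parameter Hill equation.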
Potency means the concentration at half of the fitted maximal effect.

Activity change, negative = inhibition, inactive:
O=C(O)/C=C1\CCCc2ccccc2C1O (stereo not given) -1.57%, Nc1ncc2[nH]cnc2n1 6.29%, OC[C@H]1O[C@@H](n2cnc3c(N[C@H]4C[C@H]5CC[C@@H]4C5)ncnc32)[C@H](O)[C@@H]1O 11.1%, CCCCCCCCCCCCCCCCOCC(CO)OC (stereo not given) 21.3% [at 6.83 µM], COC1C(O)C(CO)OC1n1cnc2c(NC3CCCCC3)ncnc21 (stereo not given) 21.4%, C[C@@H](Cc1ccccc1)Nc1ncnc2c1ncn2[C@@H]1O[C@H](CO)[C@@H](O)[C@H]1O 13.3%, CCCCCCCCCCCCCCC[C@@H](O)[C@H](CO)NC(C)=O 7.2% [at 6.83 µM], CCCCC/C=C\C/C=C\C/C=C\C/C=C\CCCC(=O)O[C@@H](CO)COC(=O)CCCCCCCCCCCCCCCCC 6.26% [at 6.83 µM], CCCN(C/C=C/I)C1CCc2cccc(O)c2C1 (stereo not given) 7.72%, CC(C)[C@H](NC(=O)CNC(=O)OC(C)(C)C)C(=O)N[C@H](C=O)C(C)C (Boc-Gly-Val-Val-aldehyde) 23% [at 104 µM], Cc1[nH]c(/C=C2/C(=O)Nc3ccc(S(=O)(=O)Cc4c(Cl)cccc4Cl)cc32)c(C)c1C(=O)N1CCCC1CN1CCCC1 (stereo not given) 4.58%, CCCCCCOC(=O)C1(O)CC2OC1(C)n1c3ccccc3c3c4c(c5c6ccccc6n2c5c31)C(=O)NC4 (stereo not given) 19.5% [at 4.99 µM], Nc1ncnc2c1ncn2[C@H]1O[C@@H](CSCC[C@@H](N)C(=O)O)[C@H](O)[C@@H]1O 1.23%, CO[C@H]1C[C@@H]2CC[C@@H](C)[C@@](O)(O2)C(=O)C(=O)N2CCCC[C@H]2C(=O)O[C@H](C(C)C[C@H]2CC[C@@H](O)[C@H](OC)C2)CC(=O)[C@H](C)/C=C(\C)[C@@H](O)[C@@H](OC)C(=O)[C@H](C)C[C@H](C)/C=C/C=C/C=C/1C (stereo not given in full) 5.36% [at 25.8 µM], CNCC(=O)NCC(=O)N[C@@H](Cc1ccccc1)C(=O)N[C@@H](CC(C)C)C(=O)O (HELM PEPTIDE1{[Sar].G.F.L}$$$$V2.0) 7.91% [at 6.83 µM], N[C@H](C(=O)O)C1C(C(=O)O)C1C(=O)O (stereo not given in full) -0.748%, CCCCCCCCCCCCC/C=C/[C@@H](O)[C@H](CO)NC(=O)CCCCCCC 11.7% [at 6.83 µM], O=c1nc2ccccc2c2n1CC(CN1CCN(c3ccccc3)CC1)N2 (stereo not given) 1.86%, CSCC[C@H](NC(=O)[C@H](Cc1ccccc1)NC[C@@H](NC[C@@H](N)CS)C(C)C)C(=O)O 12.3%, CC(=O)NC1C(OC2OC(CC(O)C3OC([N+]4=CCC(=O)NC4=O)C(O)C3O)C(O)C(O)C2NC(=O)/C=C/CCCCCCCCC(C)C)OC(CO)C(O)C1O (stereo not given) 19.4% [at 25.8 µM], CC(N)(COP(=O)(O)O)C(=O)O (stereo not given) 13.2%, CCCCCCCCCCCCC/C=C/[C@@H](O)[C@H](CO)NC(=O)CCCCCCCCCCCCCCC 22% [at 6.83 µM], CC(C)[C@H]1c2ccc(F)cc2CC[C@@]1(CCN(C)CCCc1nc2ccccc2[nH]1)OC(=O)C1CC1 -1.21%, CCCCC/C=C\C=C\[C@H](O)CCCCCCCC(=O)O 19.3% [at 0.59 µM], CCCCC[C@H](O)/C=C/C=C\C=C\C=C\[C@@H](O)[C@@H](O)CCCC(=O)O 15% [at 0.59 µM], CCCCC(C)(O)C/C=C/[C@H]1[C@H](O)CC(=O)[C@@H]1CCCCCCC(=O)O (stereo not given in full) 14% [at 6.83 µM], H-LVVYPWTQR-OH 5.8% [at 6.83 µM], Cc1ccc2c(c1)C(=O)C1(O)CCN(c3ccccc3)C1=N2 (stereo not given) 9.98% [at 104 µM], C[C@@H](O)CNC(C)(C)CC(=O)N[C@@H]1CCc2ccccc2N(Cc2ccc(-c3ccccc3-c3nn[nH]n3)cc2)C1=O 3.99%, OC[C@H]1O[C@@H](n2cnc3c(NC4CCCC4)nc(Cl)nc32)[C@H](O)[C@@H]1O 7.6%, Nc1nc2c(ncn2[C@@H]2O[C@H](COP(=O)(O)OP(=O)(O)O)[C@@H](O)[C@H]2O)c(=O)[nH]1 11.3%, N[C@@H](C(=O)O)[C@@H](CC(=O)O)c1ccc(Cl)cc1 9.16%, CCCCCCCC/C=C\CCCCCCCCOC[C@H](COP(=O)([O-])OCC[N+](C)(C)C)OC(C)=O 11.8% [at 6.83 µM], NC1(C(=O)O)CCc2cc(P(=O)(O)O)ccc21 (stereo not given) 2.84%, COc1cccc2c1C(=O)c1c(O)c3c(c(O)c1C2=O)C[C@@](O)(C(=O)CO)C[C@@H]3O[C@@H]1C[C@H](N)[C@H](O)[C@H](C)O1 9.48%, CC[C@]1(O)C[C@@H]2CN(CCc3c([nH]c4ccccc34)[C@@](C(=O)OC)(c3cc4c(cc3OC)N(C)C3[C@]45CCN4CC=C[C@](CC)(C45)[C@@H](OC(C)=O)[C@]3(O)C(=O)OC)C2)C1 (stereo not given in full) 11.4% [at 25.8 µM], COC(C)(C)CCCC(C)C/C=C/C(C)=C/C(=O)O (stereo not given) 15.8%

Potency, active:
OCc1cc2c(cn1)[nH]c1ccccc12 26.7 µM

Potency, inactive:
CC1(C)Oc2ccc(C#N)cc2[C@@H](OC2=CC(=O)CC2)[C@@H]1O, COc1c(C=O)c(O)cc2c1C(=O)c1ccccc1C2=O
